Measured values as given in PubChem BioAssay (NCATS).
“And” between values parts separate entries of the source, which are not always exact repeats. Equal entries are not always repeated. Results filed as inconclusive are left out. The source made the active and inactive calls. Unless noted, the call rests on the fitted dose curve; in most records, active means well fitted curve in the direction sought with a large enough effect; inconclusive means small, poorly fitted or top-dose-only effect, or another doubt; inactive means no such curve, though single readings can be large; an effect the other way counts as inactive or inconclusive.

Legend:
[1] = qHTS Assay for Lipid Storage Modulators (AID 1519; calls by dose curve; on activity change, negative = inhibition: on the % scale 0 is the no-effect control and ±100 the full control effect); conditions: Drosophila S3 cells, BODIPY lipid droplet/cell ratio, laser cytometry, cells loaded with oleic acid
Method in brief: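 Cells seeded at 5,000 per well were treated with compounds over a concentration series and loaded with oleic acid (400 uM, as added). Lipid droplet fluorescence (488 nm excitation, 500-530 nm channel) was read by laser-scanning cytometry and normalized to 20 uM Triacsin C.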

[2] = molecular target: DNA repair nuclease/redox regulator APEX1 (Homo sapiens) (UniProt P27695); assay: qHTS Validation Assay for Inhibitors of the Human Apurinic/apyrimidinic Endonuclease 1 (APE1) (AID 1705; further: potency means the concentration at half of the fitted maximal effect;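 on activity change, negative = inhibition: TAMRA fluorescence gain over two minutes as APE1 cuts a quenched THF abasic duplex; on the % scale 0 is the no-effect control and ±100 the full control effect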); conditions: purified APE1 endonuclease activity, fluorescence, titration; series mostly up to 57.1 µM
Method in brief: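 Read-out: TAMRA fluorescence (525 nm ex, 598 nm em) from cleavage of a quenched THF abasic-site duplex, 50 nM final; activity taken as intensity change between third and first of three reads 60 s apart.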

[3] = molecular target: Endonuclease 4 (Escherichia coli (strain K12)) (UniProt P0A6C1); assay: Counterscreen for APE1 Inhibitors: qHTS Validation Assay for Inhibitors of Endonuclease IV (AID 1708); further: on the % scale 0 is the no-effect control and ±100 the full control effect; conditions: E. coli endonuclease IV, DNA cleavage fluorescence; series mostly up to 57.1 µM
Method in brief: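 Incision of a double-stranded 50 nM TAMRA/BHQ-2 abasic substrate was followed kinetically (525/598 nm, reads every 60 s) after 15 min enzyme–compound preincubation with 2 nM EndoIV in pH 7.5 Tris buffer with MgCl2, DTT and Tween-20; concentration-response format.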

[4] = qHTS for differential inhibitors of proliferation of Plasmodium falciparum line 7G8 (AID 1815); conditions: Plasmodium falciparum 7G8 proliferation inhibition; series mostly up to 28.7 µM;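 further: parasite growth measured after three days of incubation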; further: potency means the concentration at half of the fitted maximal effect;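 on activity change, negative = inhibition: plate controls were vehicle wells for no effect and reference inhibitor wells for full effect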
[5] = qHTS for differential inhibitors of proliferation of Plasmodium falciparum line GB4 (AID 1816); conditions: Potency: Plasmodium falciparum GB4 proliferation inhibition; series mostly up to 28.7 µM;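 further: parasite growth measured after 72 h incubation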; further: potency means the concentration at half of the fitted maximal effect;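 on activity change, negative = inhibition: 0% = vehicle DMSO and -100% = reference inhibitor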
[6] = qHTS for differential inhibitors of proliferation of Plasmodium falciparum line 3D7 (AID 1876); further: potency means the concentration at half of the fitted maximal effect; conditions: P. falciparum 3D7 proliferation inhibition; series mostly up to 28.7 µM
[7] = qHTS for differential inhibitors of proliferation of Plasmodium falciparum line D10 (AID 1877); conditions: series mostly up to 28.7 µM;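 further: parasites grown with compound for 72 h before DNA staining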; further: potency means the concentration at half of the fitted maximal effect;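 on activity change, negative = inhibition: plate controls were vehicle wells for no effect and reference inhibitor wells for full effect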
[8] = qHTS for differential inhibitors of proliferation of Plasmodium falciparum line Dd2 (AID 1882); conditions: Potency: Plasmodium falciparum Dd2 proliferation inhibition; series mostly up to 28.7 µM; further: nearly all actives have a fitted effect of over 65% in size; further: potency means the concentration at half of the fitted maximal effect;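 on activity change, negative = inhibition: plate controls were DMSO vehicle for no effect and 0.29 µM artemisinin for full effect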
Method in brief: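 SYBR Green DNA fluorescence (ex 485, em 535 nm) after overnight lysis quantifies parasite growth; compound exposure lasted 72 h at 37 C on infected red cells at 2.5% hematocrit, 0.3% parasitemia (final). Artemisinin 0.29 uM and vehicle wells define normalization.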

[9] = qHTS for differential inhibitors of proliferation of Plasmodium falciparum line W2 (AID 1883); conditions: Potency: Plasmodium falciparum W2 proliferation inhibition; series mostly up to 28.7 µM;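 further: parasites grown with compound for 72 h before lysis and staining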; further: potency means the concentration at half of the fitted maximal effect;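 on activity change, negative = inhibition: 0% = vehicle wells and -100% = control inhibitor wells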
[10] = qHTS for differential inhibitors of proliferation of Plasmodium falciparum line HB3 (AID 1886); conditions: Potency: Plasmodium falciparum HB3 proliferation inhibition; series mostly up to 28.7 µM;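 further: parasites grown with compound for 72 h before SYBR Green readout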; further: potency means the concentration at half of the fitted maximal effect;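 on activity change, negative = inhibition: plate controls were vehicle for no effect and reference inhibitor for full effect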
[11] = molecular target: RecQ-like DNA helicase BLM (Homo sapiens) (UniProt P54132); assay: qHTS Validation Assay for Inhibitors of Bloom's syndrome helicase (BLM) (AID 2364); conditions: BLM helicase DNA unwinding, fluorescence, in vitro; series mostly up to 57.1 µM;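 further: plate controls were DMSO vehicle for no effect and enzyme-free control for full effect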
Method in brief: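 Forked 20-bp duplex substrate (200 nM, TAMRA/BHQ-2) plus 2 mM ATP added after 15 min compound preincubation with 50 nM enzyme, pH 8.0, poly(dI-dC) 2.5 ug/ml. Strand separation followed by fluorescence (525/598 nm) over 2 h, normalized to enzyme-free and DMSO controls.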

[12] = Cytometric Cell-Based qHTS for Inhibitors of the mTORC1 Signaling Pathway in MEF (Tsc2-/-, p53-/-) Cells (AID 2660); conditions: mTORC1 pathway cytometry; series mostly up to 38.3 µM;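 further: Tsc2 and p53 null MEFs carrying empty vector with compound for 24 h; percent of cells above a phospho-rpS6 to PI ratio cutoff in each well; plate controls were DMSO for no effect and rapamycin for full effect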
Method in brief: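 Readout: Alexa-488 phospho-rpS6 (Ser235/236) intensity divided by PI intensity, thresholded against 7.5 nM rapamycin wells and reported as % positive cells. PI cell count served as the viability measure. Compound exposure was 24 hrs at 37 degree Celsius.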

[13] = High Content Imaging Cell-Based qHTS for Inhibitors of the mTORC1 Signaling Pathway in MEF (Tsc2-/-, p53-/-) Cells (AID 2666); conditions: series mostly up to 38.3 µM;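 further: percent of cells scored positive for phospho-rpS6 Ser235/236 immunostaining by imaging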
Method in brief: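 Tsc2-/-, p53-/- MEFs (empty-vector stable) grown in DMEM + 10% FBS were exposed to compounds for 24 hrs at 37 degree Celsius, fixed, and stained with Alexa-488 anti-phospho-rpS6 Ser235/236 plus Hoechst. Imaging gave the percentage of positive cells per well.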

[14] = High Content Imaging Cell-Based qHTS for Inhibitors of the mTORC1 Signaling Pathway in MEF Cells (AID 2667); conditions: series mostly up to 38.3 µM;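 further: Tsc2-/- p53-/- MEFs stably re-expressing wild-type Tsc2 exposed 24 h; plate controls were DMSO wells for no effect and rapamycin control wells for full effect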
Method in brief: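 Tsc2-/-, p53-/- MEFs stably re-expressing WT Tsc2, grown in DMEM + 10% FBS, were treated with compounds for 24 hrs at 37 degree Celsius, fixed, and stained with Alexa-488 phospho-rpS6 Ser235/236 antibody plus Hoechst; results given as % positive cells.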

[15] = molecular target: ATP-dependent DNA helicase Q1 (Homo sapiens) (UniProt P46063); assay: qHTS Validation Assay for Inhibitors of RecQ-Like Dna Helicase 1 (RECQ1) (AID 2353); conditions: recombinant RECQ1 helicase DNA unwinding assay; series mostly up to 25.6 µM;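 further: plate controls were DMSO vehicle for no effect and enzyme-free control for full effect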
Method in brief: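 RECQ1T1 50 nM; forked duplex (20 bp + 30-nt ss tails) 200 nM, ATP 2 mM final; pH 8.0, 2 mM MgCl2, 2.5 ug/ml poly(dI-dC); 15 min compound preincubation; discontinuous kinetic read over 2 h at RT.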

[16] = molecular target: Ferritin light chain (Equus caballus) (UniProt P02791); assay: qHTS Validation Assay for Identification of Novel General Anesthetics (AID 2323); conditions: horse apoferritin, anesthetic-site fluorescent probe displacement; series mostly up to 76.9 µM; further: on the % scale 0 is the no-effect control and ±100 the full control effect
Method in brief: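 10 uM horse-spleen apoferritin + 1-AMA (50% saturated, PBS); cpd pin-transferred, 10 min RT. Ex 380/Em 535 nm endpoint. Activity normalized between free 1-AMA and 1-AMA/apoferritin; 4-parameter Hill fit of concentration-response.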

[17] = Counterscreen for APE1 Inhibitors: Fluorescent Dye Displacement Validation Assay (AID 1707); conditions: fluorescent dye displacement from DNA; series mostly up to 57.1 µM;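 further: plate controls were ThO with dsDNA and no compound for no effect and ThO without dsDNA for full effect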
Method in brief: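 Signal: ThO fluorescence (ex 480 nm/em 540 nm) on binding 50 nM dsDNA; displacement by test compound reduces it. Conditions: 250 nM dye, 50 mM Tris-HCl pH7.5, 2 mM MgCl2, 50mM NaCl, 0.01% Tween-20.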

[18] = measured here: cell count channel max response
[19] = measured here: lipid channel max response

Sequence of RecQ-like DNA helicase BLM (Homo sapiens) (P54132 whole entry, looked up): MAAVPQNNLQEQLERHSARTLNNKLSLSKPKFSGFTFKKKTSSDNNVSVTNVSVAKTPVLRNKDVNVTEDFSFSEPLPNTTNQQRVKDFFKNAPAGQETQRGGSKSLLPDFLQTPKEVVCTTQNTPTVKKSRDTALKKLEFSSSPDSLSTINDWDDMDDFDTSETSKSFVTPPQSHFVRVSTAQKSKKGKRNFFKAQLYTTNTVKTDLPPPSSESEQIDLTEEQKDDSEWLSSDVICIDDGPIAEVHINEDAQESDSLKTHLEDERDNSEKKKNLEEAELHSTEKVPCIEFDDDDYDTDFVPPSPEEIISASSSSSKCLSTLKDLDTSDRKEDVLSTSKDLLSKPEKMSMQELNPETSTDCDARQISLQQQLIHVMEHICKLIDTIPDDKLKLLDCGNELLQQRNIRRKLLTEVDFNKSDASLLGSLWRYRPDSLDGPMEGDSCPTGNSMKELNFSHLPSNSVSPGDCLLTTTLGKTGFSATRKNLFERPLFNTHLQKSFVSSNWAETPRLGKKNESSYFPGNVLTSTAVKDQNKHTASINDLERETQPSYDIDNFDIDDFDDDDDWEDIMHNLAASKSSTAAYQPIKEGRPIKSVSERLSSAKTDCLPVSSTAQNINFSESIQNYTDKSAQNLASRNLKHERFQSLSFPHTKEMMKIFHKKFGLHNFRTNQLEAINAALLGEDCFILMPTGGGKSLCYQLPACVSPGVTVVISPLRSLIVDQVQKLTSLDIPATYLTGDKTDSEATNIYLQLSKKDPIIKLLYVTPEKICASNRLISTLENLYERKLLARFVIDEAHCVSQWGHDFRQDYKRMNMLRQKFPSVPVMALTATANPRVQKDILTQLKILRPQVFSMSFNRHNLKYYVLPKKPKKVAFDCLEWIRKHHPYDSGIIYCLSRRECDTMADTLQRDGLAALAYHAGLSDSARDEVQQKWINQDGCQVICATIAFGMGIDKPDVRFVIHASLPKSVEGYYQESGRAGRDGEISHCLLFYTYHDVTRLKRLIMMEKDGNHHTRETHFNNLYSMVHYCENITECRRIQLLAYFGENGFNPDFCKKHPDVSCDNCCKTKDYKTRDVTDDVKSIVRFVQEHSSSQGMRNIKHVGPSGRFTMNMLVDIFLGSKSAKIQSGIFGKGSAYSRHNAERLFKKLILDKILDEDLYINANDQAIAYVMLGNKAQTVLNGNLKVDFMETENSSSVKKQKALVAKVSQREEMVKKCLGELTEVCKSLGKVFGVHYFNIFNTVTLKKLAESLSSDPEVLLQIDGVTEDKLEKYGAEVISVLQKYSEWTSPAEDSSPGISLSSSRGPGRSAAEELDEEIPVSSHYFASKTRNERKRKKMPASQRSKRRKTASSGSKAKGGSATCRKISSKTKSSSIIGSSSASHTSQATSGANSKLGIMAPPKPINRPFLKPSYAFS
Sequence of DNA repair nuclease/redox regulator APEX1 (Homo sapiens) (P27695 whole entry, looked up): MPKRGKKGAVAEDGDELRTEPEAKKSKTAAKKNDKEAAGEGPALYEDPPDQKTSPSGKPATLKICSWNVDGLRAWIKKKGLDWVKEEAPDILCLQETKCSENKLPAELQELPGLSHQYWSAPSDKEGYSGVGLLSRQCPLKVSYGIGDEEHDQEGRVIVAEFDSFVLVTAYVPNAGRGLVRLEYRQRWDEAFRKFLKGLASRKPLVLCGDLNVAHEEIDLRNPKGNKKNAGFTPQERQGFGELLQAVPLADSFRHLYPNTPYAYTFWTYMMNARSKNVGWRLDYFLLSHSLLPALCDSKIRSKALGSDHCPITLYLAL
Sequence of ATP-dependent DNA helicase Q1 (Homo sapiens) (P46063 whole entry, looked up): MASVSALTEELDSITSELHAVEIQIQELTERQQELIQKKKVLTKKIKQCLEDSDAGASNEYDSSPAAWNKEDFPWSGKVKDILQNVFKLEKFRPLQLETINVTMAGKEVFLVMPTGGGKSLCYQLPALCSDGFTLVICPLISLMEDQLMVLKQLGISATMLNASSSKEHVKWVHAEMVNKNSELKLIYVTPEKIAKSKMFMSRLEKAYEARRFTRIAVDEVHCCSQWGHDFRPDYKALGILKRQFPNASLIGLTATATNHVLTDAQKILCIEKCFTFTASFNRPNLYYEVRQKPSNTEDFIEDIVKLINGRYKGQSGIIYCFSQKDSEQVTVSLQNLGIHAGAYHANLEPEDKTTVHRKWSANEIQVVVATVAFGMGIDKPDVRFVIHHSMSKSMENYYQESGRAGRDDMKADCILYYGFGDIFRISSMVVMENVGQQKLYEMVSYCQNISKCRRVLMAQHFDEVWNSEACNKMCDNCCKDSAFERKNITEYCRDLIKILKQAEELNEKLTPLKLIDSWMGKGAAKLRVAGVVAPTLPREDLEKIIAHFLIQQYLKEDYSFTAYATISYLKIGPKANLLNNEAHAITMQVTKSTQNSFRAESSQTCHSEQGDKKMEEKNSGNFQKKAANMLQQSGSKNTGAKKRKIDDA
Sequence of Ferritin light chain (Equus caballus) (P02791 2-175 limits assumed): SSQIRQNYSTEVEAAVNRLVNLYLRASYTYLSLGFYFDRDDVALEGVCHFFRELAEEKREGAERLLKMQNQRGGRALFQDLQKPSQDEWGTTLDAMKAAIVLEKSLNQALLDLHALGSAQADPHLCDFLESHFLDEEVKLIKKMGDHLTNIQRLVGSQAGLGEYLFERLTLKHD

NCCCCCC(=O)O
inactive: activity change, negative = inhibition ([1]; at 25.7 µM (top of the series)) -1.59% | activity change, negative = inhibition ([1]; at 57.5 µM (top of the series)) 7.83% and -0.624% | Potency [2] | Potency [3] | Potency [4] | Potency [5] | Potency [6] | Potency [7] | Potency [8] | Potency [9] | Potency [10] | Potency [11] | outcome [12] | Potency [13] | Potency [14]
-4.61% and 34.1% and -65.3%: max response [1, 19]
-1.8% and 21.2% and -62.4%: max response [1, 18]

OCCN1CCN(CCCN2c3ccccc3Sc3ccc(C(F)(F)F)cc32)CC1
inactive: activity change, negative = inhibition ([1]; at 25.7 µM (top of the series)) -3.93% | activity change, negative = inhibition ([1]; at 57.5 µM (top of the series)) 8.5% and -2.13% | Potency [2] | Potency [15] | Potency [11]
-13.1% and 36.3% and -0.526%: max response [1, 19]
-9.92% and 24.4% and 4.08%: max response [1, 18]

O=C(C1CCCCC1)N1CC(=O)N2CCc3ccccc3C2C1 (stereo unspecified)
inactive: activity change, negative = inhibition ([1]; at 57.5 µM (top of the series)) 2.76% | Potency [2] | Potency [3] | Potency [16] | Potency [15] | outcome [12] | Potency [13] | Potency [14]
active: Potency [9] 12600 nM
-17.9%: max response [1, 18]
-16.6%: max response [1, 19]

CN(Cc1cnc2nc(N)nc(N)c2n1)c1ccc(C(=O)N[C@@H](CCC(=O)O)C(=O)O)cc1
-11.7%: max response [1, 18]
active: Potency [2] 20000 nM | Potency [4] 126 nM | Potency [5] 39.8 nM | Potency [6] 70.8 nM | Potency [7] 39.8 nM | Potency [8] 79.4 nM | Potency [9] 39.8 nM | Potency [10] 70.8 nM
inactive: activity change, negative = inhibition ([1]; at 57.5 µM (top of the series)) 0.2% | Potency [3] | Potency [15] | outcome [12] | Potency [13] | Potency [14]
-9.12%: max response [1, 19]

NC(=O)NO
26.4%: max response [1, 19]
21%: max response [1, 18]
inactive: activity change, negative = inhibition ([1]; at 57.5 µM (top of the series)) 7.16% | Potency [2] | Potency [17] | Potency [3] | Potency [4] | Potency [5] | Potency [6] | Potency [7] | Potency [8] | Potency [9] | Potency [10] | Potency [15] | outcome [12] | Potency [13] | Potency [14]

CCC1(C)CC(=O)NC1=O (stereo unspecified)
13.5% and 40.9%: max response [1, 18]
inactive: activity change, negative = inhibition ([1]; at 57.5 µM (top of the series)) 5.33% and 1.46% | Potency [2] | Potency [3] | Potency [4] | Potency [5] | Potency [6] | Potency [7] | Potency [8] | Potency [9] | Potency [10] | Potency [15] | Potency [11] | outcome [12] | Potency [13] | Potency [14]
22.9% and 41%: max response [1, 19]

CN1CCN2c3ccccc3Cc3ccccc3C2C1 (stereo unspecified)
10.4%: max response [1, 19]
inactive: activity change, negative = inhibition ([1]; at 57.5 µM (top of the series)) 3.41% | Potency [2] | Potency [17] | Potency [3] | Potency [16] | Potency [15] | outcome [12] | Potency [13] | Potency [14]
10.1%: max response [1, 18]
active: Potency [4] 10000 nM | Potency [5] 12600 nM | Potency [8] 7080 nM | Potency [9] 5620 nM | Potency [10] 12600 nM
